# Source: PubChem BioAssay AID1117283 (Broad Institute, 2014)
# Potency and affinity values are given separately. Activity calls are given as the source filed them.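 The calls were made as follows: active = fluorescent signal decreased by at least 40%; inconclusive = no clear call, values can overlap the other calls; inactive = the rest, including activity opposite to the expected direction.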
# Assay: fibronectin fibrillogenesis inhibitors in fibroblasts, dose response, AH1F cells, Alexa488-fibronectin fluorescence, cherry-pick, set 2 (AID 1117283);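 also: AH1F fibroblasts given Alexa488-labelled fibronectin at 24 nM final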
# Settings: Alexa488-fibronectin deposition fluorescence, overnight; series mostly up to 35 µM; activity change, negative = inhibition: at the top concentration
row,SMILES,"activity change, negative = inhibition"
1,O=C(Nc1ccccc1F)N1C[C@H]2[C@@H](c3ccccc31)[C@H](CO)N2C(=O)C1CC1,-11.4% (inactive)
2,O=C(Nc1ccccc1F)N1C[C@@H]2[C@H](c3ccccc31)[C@@H](CO)N2C(=O)C1CC1,0.595% (inactive)
3,C[C@H]1CN([C@@H](C)CO)C(=O)c2cccc(NC(=O)Nc3ccc(C(F)(F)F)cc3)c2O[C@H]1CN(C)C(=O)Nc1cccc2ccccc12,9.1% (inactive)
4,COc1ccccc1CC(=O)OC(C)C(=O)Nc1ccc(S(=O)(=O)N2CCCCC2)cc1 (configuration not stated),10.7% (inactive)
5,N#C[C@@H]1[C@H](c2ccccc2C2=CCCCC2)[C@@H](CO)N1S(=O)(=O)c1ccccc1,-6.78% (inactive)
6,O=S(=O)(c1ccccc1F)N1CC[C@@H]2[C@H](CO)Nc3ccc(-c4cccc(F)c4)cc3[C@@H]21,-7.86% (inactive)
7,CCOc1ccccc1NC(=O)c1c(NC(=O)CCC(=O)O)sc2c1CCCCC2,5.99% (inactive)
8,C[C@H](O)C#Cc1ccc2c(c1)O[C@@H](CN(C)C)[C@H](C)CN([C@H](C)CO)S2(=O)=O,-5.23% (inactive)
9,N#Cc1ccc(-c2ccc3c(c2)[C@@H]2[C@@H](CCN2S(=O)(=O)c2cccc(F)c2)[C@H](CO)N3)cc1,-5.91% (inactive)
10,C[C@H](CO)N1C[C@H](C)[C@@H](CN(C)Cc2ccc(-c3ccccc3)cc2)Oc2ccc(NC(=O)C3CCCCC3)cc2C1=O,-7.32% (inactive)
11,C[C@@H]1CN([C@H](C)CO)C(=O)c2cc(NC(=O)C3CCCCC3)ccc2O[C@@H]1CN(C)Cc1ccc(-c2ccccc2)cc1,-5.41% (inactive)
12,CO[C@H]1CN(C)C(=O)c2cc(NC(=O)Nc3ccc(Cl)c(Cl)c3)ccc2OC[C@@H](C)NC[C@H]1C,6.57% (inactive)
